PubChem BioAssay (EPA / NIEHS)
“And” between values parts separate entries of the source, which are not always exact repeats. Identical values can stand only once. More than one record can exist for a structure, and the calls need not agree. The source made the active and inactive calls. How the source made its calls: active means hit-call score of the fitted dose curve at least 0.9, where 1 is the maximum; inactive means score below 0.9.

What follows are molecules tested on Interleukin-8 (IL8), CXCL8 (gene 3576) (assay: BSK_SAg_IL8: BioMAP Diversity Plus: SAg Assay for Interleukin-8 (IL8) Biomarker Activity (AID 2283094)). Settings: primary human HUVEC with PBMC; actives raise or lower the signal.
Summary of the method: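 Human umbilical vein endothelial cells co-cultured with PBMC, stimulated with superantigen; IL-8 measured by ELISA 24 h after chemical dosing. Bidirectional fitting versus DMSO; SRB staining in parallel cultures tracks cytotoxicity.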

SMILES	outcome	AC50
FC(F)(F)C(F)(F)C(F)(F)C(F)(F)C(F)(F)C(F)(F)CCS	inactive	–
O=C(O)C(F)(F)C(F)(F)OC(F)(F)F	inactive	–
FC(F)(I)C(F)(F)C(F)(F)C(F)(F)I	inactive	30 µM (active)
O=C(Cl)C(F)(F)C(F)(F)C(F)(F)C(F)(F)C(F)(F)C(F)(F)C(F)(F)C(F)(F)F	inactive	42.7 µM (active)
NC(=O)C(F)(F)C(F)(F)C(F)(F)C(F)(F)F	inactive	–
OCC(F)(F)C(F)(F)C(F)(F)C(F)F	inactive	–
C=CC(=O)OCC(F)(F)C(F)(F)C(F)(F)C(F)(F)C(F)(F)C(F)(F)C(F)(F)F	inactive	–
O=C(O)C(F)(F)C(F)(F)C(F)F	inactive	–
FC1CC(F)(F)C(F)(F)C1(F)F (stereo unspecified)	inactive	–
OCCCC(F)(F)C(F)(F)C(F)(F)C(F)(F)C(F)(F)C(F)(F)C(F)(F)F	–	23.3 µM (active) and 50.1 µM (active)
CCc1c(Br)c(Br)c(Br)c(Br)c1Br	inactive	–
O=C(CC(=O)C(F)(F)C(F)(F)F)C(F)(F)F	inactive	–
O=P(O)(O)OCCC(F)(F)C(F)(F)C(F)(F)C(F)(F)C(F)(F)C(F)(F)F	inactive	–
FC(F)(F)C(F)(F)C(F)(F)C(F)(F)C(F)(F)C(F)(F)C(F)(F)I	inactive	–
CCO[Si](CCC(F)(F)C(F)(F)C(F)(F)C(F)(F)C(F)(F)C(F)(F)F)(OCC)OCC	inactive	–
O=C(O)C(F)(F)C(F)(F)C(F)(F)C(F)(F)C(F)(F)C(F)(F)C(F)(F)C(F)(F)C(F)(F)C(F)F	–	41.6 µM (active) and 47.9 µM (active)
CC(C)(C)C(=O)CC(=O)C(F)(F)C(F)(F)C(F)(F)F	inactive	–
CCCCCCCCC(F)(F)C(F)(F)C(F)(F)C(F)(F)C(F)(F)C(F)(F)F	inactive	–
FC(F)(F)C(F)(F)C(F)(F)C(F)(F)CCI	inactive	–

SMILES	outcome	AC50
FC(F)(F)C(F)(F)C(F)(F)C(F)(F)C(F)(F)C(F)(F)C(F)(F)C(F)(F)CCS	inactive	–
FC(F)(Br)C(F)(F)C(F)(F)C(F)(F)C(F)(F)C(F)(F)Br	inactive	–
FC(F)(F)C(F)(F)C(F)(F)C(F)(F)C(F)(F)CCI	inactive	–
FC(F)(F)C(F)(F)CNCC(F)(F)C(F)(F)F	inactive	–
FC(F)(F)C(F)(F)C(F)(F)C(F)(F)C(F)(F)C(F)(F)CC1CO1 (stereo unspecified)	inactive	–
O=C(O)C=C(C(F)(F)F)C(F)(F)F	–	30 µM (active) and 20 µM (active)
FC(F)(F)C(F)(F)C(F)(F)C(F)(F)C(F)(F)C(F)(F)C(F)(F)C(F)(F)F	inactive	–
O=C(O)C(F)(F)C(F)(F)C(F)(F)C(F)(F)C(F)(F)C(F)(F)C(F)(F)C(F)(F)Cl	–	48.8 µM (active) and 50.1 µM (active)
FC(F)(F)C(F)(F)C(F)(F)C(F)(F)C(F)(F)C(F)(F)C(F)(F)Br	inactive	–
O=C(O)C(F)(F)C(F)(F)C(F)(F)C(F)(F)C(F)(F)C(F)(F)C(F)(F)C(F)(F)C(F)(F)C(F)(F)C(F)(F)C(F)(F)C(F)(F)F	inactive	–
C=CC/C=C/C/C=C/C/C=C/C	inactive	–
O=C(O)C(F)(OC(F)(F)C(F)(OC(F)(F)C(F)(F)C(F)(F)F)C(F)(F)F)C(F)(F)F (stereo unspecified)	inactive	–
O=S(=O)(OCC(F)F)C(F)(F)F	inactive	–
O=C(O)C(F)(F)C(F)(F)C(F)(F)C(F)(F)C(F)(F)C(F)(F)C(F)(F)C(F)(F)C(F)(F)C(F)(F)C(F)(F)C(F)(F)F	inactive	–
N=C(N)C(F)(F)C(F)(F)C(F)(F)C(F)(F)C(F)(F)C(F)(F)C(F)(F)F	inactive	55.1 µM (active)
CCCCCCOC(=O)c1ccccc1O	inactive	38.2 µM (active)
C=C(C)C(=O)OCCC(F)(F)C(F)(F)C(F)(F)C(F)(F)C(F)(C(F)(F)F)C(F)(F)F	inactive	–
CC(CCl)OP(=O)(OC(C)CCl)OC(C)CCl (stereo unspecified)	inactive	–
